Experiment [1] deals with T1, Ephrin type-B receptor 1 (Homo sapiens) (UniProt P54762).
T1 sequence (whole entry): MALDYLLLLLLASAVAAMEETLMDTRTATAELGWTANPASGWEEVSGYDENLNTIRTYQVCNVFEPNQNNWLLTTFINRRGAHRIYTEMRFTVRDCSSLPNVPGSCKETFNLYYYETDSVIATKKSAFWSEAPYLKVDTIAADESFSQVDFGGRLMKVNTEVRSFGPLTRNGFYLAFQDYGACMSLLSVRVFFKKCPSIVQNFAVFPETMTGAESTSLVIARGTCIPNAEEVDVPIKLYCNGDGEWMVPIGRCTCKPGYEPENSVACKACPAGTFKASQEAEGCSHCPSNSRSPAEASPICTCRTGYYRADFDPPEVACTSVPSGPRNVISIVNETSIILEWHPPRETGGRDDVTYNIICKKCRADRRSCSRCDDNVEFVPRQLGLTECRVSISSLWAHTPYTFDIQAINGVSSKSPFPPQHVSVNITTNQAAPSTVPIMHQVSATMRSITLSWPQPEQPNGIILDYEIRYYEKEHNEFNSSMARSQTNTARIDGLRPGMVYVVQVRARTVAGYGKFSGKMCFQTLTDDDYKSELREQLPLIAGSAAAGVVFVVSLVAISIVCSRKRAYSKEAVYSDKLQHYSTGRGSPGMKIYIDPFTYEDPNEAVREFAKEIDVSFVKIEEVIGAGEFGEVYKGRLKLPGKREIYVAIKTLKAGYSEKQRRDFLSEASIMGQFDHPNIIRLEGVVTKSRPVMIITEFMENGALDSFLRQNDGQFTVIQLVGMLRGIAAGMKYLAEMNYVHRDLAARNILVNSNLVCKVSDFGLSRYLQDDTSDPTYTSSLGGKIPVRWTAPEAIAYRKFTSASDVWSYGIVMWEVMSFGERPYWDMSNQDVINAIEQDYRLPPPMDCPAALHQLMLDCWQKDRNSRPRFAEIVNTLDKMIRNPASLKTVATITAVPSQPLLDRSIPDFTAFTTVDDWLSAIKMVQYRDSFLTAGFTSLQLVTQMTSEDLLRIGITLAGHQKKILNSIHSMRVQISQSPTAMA
The note with it: at 10 µM.

In experiment [2] the target is T2, Ephrin type-B receptor 2 (Homo sapiens) (UniProt P29323).
T2 sequence (whole entry): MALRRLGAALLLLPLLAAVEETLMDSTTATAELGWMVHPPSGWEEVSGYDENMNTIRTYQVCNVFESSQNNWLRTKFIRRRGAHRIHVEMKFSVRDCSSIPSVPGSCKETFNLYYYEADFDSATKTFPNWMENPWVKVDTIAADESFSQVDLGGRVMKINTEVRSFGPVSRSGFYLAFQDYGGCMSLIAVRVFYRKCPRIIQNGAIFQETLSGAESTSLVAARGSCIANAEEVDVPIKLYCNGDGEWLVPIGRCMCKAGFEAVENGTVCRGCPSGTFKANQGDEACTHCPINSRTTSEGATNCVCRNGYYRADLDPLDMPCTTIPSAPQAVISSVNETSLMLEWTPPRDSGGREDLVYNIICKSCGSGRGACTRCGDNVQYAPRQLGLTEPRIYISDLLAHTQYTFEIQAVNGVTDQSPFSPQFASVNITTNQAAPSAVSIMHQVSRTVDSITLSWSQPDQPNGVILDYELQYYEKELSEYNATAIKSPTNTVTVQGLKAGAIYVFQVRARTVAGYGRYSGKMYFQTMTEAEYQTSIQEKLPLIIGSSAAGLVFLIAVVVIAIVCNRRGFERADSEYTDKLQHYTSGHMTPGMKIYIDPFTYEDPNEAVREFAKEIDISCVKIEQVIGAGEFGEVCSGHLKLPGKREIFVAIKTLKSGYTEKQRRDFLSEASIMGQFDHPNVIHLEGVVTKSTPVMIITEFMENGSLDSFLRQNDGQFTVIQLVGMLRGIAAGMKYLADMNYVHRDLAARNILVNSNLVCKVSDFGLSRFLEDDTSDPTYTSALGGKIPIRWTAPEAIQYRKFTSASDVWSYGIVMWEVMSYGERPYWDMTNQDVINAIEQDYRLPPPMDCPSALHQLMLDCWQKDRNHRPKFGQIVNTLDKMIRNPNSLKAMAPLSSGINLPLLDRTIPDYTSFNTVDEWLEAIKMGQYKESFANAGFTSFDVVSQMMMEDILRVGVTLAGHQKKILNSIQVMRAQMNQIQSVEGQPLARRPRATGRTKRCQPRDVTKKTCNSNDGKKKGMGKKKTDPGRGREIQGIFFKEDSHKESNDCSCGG
The note with it: at 1 µM.

The target of experiment [3] is T2, Ephrin type-B receptor 2 (Homo sapiens). As to conditions: at 10 µM; call rule not given here.
For experiment [4], the target named is T3, Ephrin type-B receptor 3 (Homo sapiens) (UniProt P54753).
T3 sequence (whole entry): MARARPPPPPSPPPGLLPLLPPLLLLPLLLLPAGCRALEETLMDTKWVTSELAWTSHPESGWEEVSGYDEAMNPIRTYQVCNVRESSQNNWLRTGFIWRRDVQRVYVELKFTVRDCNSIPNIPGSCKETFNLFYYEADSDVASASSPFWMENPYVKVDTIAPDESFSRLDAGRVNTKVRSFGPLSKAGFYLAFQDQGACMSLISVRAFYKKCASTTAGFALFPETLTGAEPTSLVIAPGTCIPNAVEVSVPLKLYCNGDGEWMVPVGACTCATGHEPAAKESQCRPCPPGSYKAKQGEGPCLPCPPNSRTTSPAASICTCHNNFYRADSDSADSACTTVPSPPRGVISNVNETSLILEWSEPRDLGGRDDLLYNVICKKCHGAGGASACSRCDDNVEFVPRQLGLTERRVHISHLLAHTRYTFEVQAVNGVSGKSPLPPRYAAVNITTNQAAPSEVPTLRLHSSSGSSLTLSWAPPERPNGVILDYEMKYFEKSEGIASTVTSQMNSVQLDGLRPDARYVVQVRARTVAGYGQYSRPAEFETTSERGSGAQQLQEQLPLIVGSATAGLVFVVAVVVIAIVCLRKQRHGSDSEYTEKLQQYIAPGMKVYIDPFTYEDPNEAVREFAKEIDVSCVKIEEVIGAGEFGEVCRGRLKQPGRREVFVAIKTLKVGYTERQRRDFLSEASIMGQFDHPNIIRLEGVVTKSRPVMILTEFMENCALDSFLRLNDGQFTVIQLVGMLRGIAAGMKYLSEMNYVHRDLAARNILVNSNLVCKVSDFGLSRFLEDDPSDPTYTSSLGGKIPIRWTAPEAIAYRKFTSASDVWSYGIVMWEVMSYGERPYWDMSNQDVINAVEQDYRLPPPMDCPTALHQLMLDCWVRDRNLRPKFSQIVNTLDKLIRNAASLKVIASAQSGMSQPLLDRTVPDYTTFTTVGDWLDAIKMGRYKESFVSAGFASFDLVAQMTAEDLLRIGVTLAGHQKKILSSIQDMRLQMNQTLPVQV
The note with it: at 1 µM.

The target of experiment [5] is T3, Ephrin type-B receptor 3 (Homo sapiens). As to conditions: at 10 µM.
The target in experiment [6] is T4, Ephrin type-B receptor 4 (Homo sapiens) (UniProt P54760).
T4 sequence (whole entry): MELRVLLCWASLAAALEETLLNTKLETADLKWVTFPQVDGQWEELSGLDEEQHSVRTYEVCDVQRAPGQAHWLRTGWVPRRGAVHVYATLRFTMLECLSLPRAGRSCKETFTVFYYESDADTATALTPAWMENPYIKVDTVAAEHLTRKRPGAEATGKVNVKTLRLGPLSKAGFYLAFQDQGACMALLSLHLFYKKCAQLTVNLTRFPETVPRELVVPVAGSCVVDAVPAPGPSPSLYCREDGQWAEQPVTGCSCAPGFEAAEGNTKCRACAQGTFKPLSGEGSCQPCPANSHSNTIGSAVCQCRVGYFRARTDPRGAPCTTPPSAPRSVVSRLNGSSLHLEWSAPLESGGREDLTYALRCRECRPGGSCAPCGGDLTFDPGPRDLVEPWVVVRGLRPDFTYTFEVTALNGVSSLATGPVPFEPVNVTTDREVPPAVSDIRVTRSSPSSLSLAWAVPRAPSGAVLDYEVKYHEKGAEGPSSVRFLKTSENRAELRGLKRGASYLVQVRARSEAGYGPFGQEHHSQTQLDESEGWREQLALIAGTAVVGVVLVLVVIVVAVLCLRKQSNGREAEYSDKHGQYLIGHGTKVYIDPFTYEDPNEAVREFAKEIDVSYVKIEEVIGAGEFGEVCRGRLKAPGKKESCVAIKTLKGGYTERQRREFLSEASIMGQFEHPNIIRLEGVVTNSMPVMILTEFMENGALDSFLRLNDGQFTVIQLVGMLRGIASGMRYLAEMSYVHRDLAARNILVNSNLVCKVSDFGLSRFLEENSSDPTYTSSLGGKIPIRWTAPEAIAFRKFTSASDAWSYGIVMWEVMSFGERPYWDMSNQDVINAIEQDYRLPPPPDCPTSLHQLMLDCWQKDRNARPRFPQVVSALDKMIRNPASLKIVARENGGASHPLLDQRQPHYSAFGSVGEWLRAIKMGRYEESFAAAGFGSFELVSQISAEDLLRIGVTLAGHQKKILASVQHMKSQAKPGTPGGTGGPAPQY
As to conditions: at 1 µM.

Experiment [7] deals with T4, Ephrin type-B receptor 4 (Homo sapiens). As to conditions: at 10 µM.
Experiment [8] addresses Receptor tyrosine-protein kinase erbB-4 (Homo sapiens) (UniProt Q15303). As to conditions: at 1 µM.
Experiment [9] has the same target. The note with it: at 10 µM.
The target in experiment [10] is Focal adhesion kinase 1 (Homo sapiens) (UniProt Q05397). The note with it: at 1 µM.
Chain of Focal adhesion kinase 1 (Homo sapiens) (Q05397 2-1052 limits assumed): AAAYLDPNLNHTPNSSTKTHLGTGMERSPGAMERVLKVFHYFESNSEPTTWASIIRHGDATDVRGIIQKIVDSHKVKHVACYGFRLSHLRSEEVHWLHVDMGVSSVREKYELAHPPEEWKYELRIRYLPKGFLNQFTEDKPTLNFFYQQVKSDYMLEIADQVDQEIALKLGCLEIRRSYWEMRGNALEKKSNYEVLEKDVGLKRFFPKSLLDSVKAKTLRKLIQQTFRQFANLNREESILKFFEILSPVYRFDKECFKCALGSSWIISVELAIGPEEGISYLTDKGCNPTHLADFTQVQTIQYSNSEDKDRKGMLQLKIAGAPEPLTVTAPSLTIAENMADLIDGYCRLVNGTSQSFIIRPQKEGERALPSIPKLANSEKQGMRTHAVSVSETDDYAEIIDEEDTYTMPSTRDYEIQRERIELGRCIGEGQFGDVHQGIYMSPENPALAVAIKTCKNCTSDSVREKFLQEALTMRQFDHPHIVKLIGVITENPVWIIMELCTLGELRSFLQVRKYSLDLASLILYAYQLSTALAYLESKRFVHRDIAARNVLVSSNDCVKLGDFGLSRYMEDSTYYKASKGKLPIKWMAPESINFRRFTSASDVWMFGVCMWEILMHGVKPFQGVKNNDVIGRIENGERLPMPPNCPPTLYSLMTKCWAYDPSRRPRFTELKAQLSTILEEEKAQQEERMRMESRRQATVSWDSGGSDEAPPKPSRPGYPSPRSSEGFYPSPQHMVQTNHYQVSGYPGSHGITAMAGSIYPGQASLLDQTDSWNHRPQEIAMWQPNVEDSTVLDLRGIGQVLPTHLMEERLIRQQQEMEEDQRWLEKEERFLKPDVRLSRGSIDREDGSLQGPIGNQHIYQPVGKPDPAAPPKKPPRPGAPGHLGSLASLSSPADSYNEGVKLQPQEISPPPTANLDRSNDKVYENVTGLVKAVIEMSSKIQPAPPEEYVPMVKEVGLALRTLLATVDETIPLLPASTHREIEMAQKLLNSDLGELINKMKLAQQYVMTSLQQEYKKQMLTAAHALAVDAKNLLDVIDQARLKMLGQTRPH

Chain of Receptor tyrosine-protein kinase erbB-4 (Homo sapiens) (Q15303 whole entry): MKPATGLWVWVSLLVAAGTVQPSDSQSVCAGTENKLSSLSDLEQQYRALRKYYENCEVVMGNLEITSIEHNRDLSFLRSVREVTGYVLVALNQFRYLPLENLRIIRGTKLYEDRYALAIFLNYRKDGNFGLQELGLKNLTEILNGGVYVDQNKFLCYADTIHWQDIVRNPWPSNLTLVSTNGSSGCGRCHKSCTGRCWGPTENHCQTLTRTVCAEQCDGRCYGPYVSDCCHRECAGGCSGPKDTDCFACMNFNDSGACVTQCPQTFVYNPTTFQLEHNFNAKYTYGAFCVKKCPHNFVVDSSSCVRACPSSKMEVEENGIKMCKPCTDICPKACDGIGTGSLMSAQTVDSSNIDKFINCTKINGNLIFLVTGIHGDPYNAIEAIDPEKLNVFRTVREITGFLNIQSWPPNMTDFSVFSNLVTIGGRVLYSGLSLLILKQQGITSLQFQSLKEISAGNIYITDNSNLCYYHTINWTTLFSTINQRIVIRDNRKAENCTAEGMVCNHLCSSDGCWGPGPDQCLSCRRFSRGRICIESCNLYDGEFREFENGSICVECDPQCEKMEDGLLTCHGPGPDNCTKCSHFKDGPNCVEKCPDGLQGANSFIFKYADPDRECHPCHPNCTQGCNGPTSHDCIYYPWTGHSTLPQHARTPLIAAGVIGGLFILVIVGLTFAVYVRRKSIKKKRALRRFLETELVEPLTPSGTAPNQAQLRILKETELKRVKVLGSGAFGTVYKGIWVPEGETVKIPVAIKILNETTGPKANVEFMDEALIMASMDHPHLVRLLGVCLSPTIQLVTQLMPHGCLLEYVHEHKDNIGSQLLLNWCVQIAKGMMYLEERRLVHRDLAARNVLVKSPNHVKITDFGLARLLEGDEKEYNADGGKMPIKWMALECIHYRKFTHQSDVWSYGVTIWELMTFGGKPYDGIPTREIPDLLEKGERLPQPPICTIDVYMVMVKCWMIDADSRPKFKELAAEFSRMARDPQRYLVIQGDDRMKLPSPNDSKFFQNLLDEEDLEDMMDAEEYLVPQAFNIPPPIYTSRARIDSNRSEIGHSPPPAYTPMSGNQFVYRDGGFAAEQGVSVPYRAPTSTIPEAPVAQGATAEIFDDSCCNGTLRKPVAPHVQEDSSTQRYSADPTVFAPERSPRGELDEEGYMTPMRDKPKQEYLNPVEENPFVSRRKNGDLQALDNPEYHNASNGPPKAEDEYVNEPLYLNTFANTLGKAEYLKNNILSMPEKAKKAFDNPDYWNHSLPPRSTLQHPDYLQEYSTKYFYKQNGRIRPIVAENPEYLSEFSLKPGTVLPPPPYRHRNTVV

Broadly, the residual activity is the signal under treatment as a percentage of the control signal. Regarding `Nc1cccc(-c2cc3c(Oc4cccc(O)c4)ncnc3[nH]2)c1`, the residual activity in experiment [1] is -1%; in [2], 4%; in [3], -1%; in [4], 105% (inactive); in [5], 90%; in experiment [6], 2%. Besides, the residual activity in experiment [7] is -3%; in experiment [8] it was 71%; in experiment [9] it was 19%; in experiment [10] it was 87%.

Source of the values: ChEMBL document CHEMBL2218924, “A broad activity screen in support of a chemogenomic map for kinase signalling research and drug discovery” (Biochem J, 2013).
